In the library only some 12% were active in any assay of this set; here they are far more common.
NS1 inh – qHTS Assay for Inhibitors of Influenza NS1 Protein Function; Potency, µM (doses to about 46.1 µM); hit rate 0.4% among 270,000; calls by dose curve; further: actives are rising curves; nearly all actives have a fitted effect of over 50% in size
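Growth recovery, yeast-based: influenza A NS1 expressed in S. cerevisiae causes slow growth, and suppressors are detected by OD600. The parent strain without NS1 is used as positive control.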
Pf growth 48h – Primary qHTS for delayed death inhibitors of the malarial parasite plastid, 48 hour incubation; P. falciparum luciferase growth in erythrocytes, 48 h; Potency, µM (series often up to 28.7 µM), hits mostly inhibitors; hit rate 5.9% among 310,000; AID 504832, 2011
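Parasite viability was followed by luminescence of a genomically integrated firefly luciferase. Cultures held 0.1% parasitemia at 2% hematocrit (final), incubated under 5% CO2 at 37 C.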
HCV inhibitor – qHTS Assay for Inhibitors of Hepatitis C Virus (HCV) | Potency, µM (doses to about 41.8 µM), hits mostly inhibitors | Huh7.5.1 HCVcc-Cre infection, luciferase reporter, 44 h | hit rate 3.4% among 340,000
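Infectious HCV cell culture screen: compound-treated cells (1,000/well, pre-plated 4 h) are infected with HCVcc-Cre at roughly 0.5 moi and grown 44 h. Infection is quantified by luciferase signal after 15 min substrate incubation at room temperature.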
AMA1 RON2 block – qHTS for Inhibitors of AMA1-RON; Towards Development of Antimalarial Drug Lead: Primary Screen | Plasmodium falciparum AMA1 (3D7) - RON2 peptide interaction | AlphaScreen AMA1-biotinylated RON2 peptide binding | Potency, µM (doses to about 58.2 µM), hits mostly inhibitors | hit rate 0.2% among 360,000 | AID 720542, 2013; further: nearly all actives have a fitted effect of over 45% in size
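AMA1 (3D7) with his tag at 25 nM final met compounds first, then biotinylated RON2 peptide at 25 nM; detection used donor plus acceptor beads, 10 µg/mL apiece, read by AlphaScreen after 30 min at room temperature.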
SARS PLP yeast – qHTS of Yeast-based Assay for SARS-CoV PLP | S. cerevisiae expressing SARS-CoV PLpro, growth rescue | hit rate 0.19% among 330,000 | Potency, µM (series often up to 32.9 µM), hits mostly activators | AID 485353, 2010; calls by dose curve; further: nearly all actives have a fitted effect of over 55% in size
Pf growth 96h – Primary qHTS for delayed death inhibitors of the malarial parasite plastid, 96 hour incubation. P. falciparum luciferase reporter growth, 96 h. Potency, µM (series often up to 28.7 µM), usual class: inhibitors. hit rate 6.9% among 320,000. AID 504834, 2011
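Compounds incubated with erythrocytes infected by luciferase-expressing P. falciparum (2% hematocrit, 0.05% parasitemia final) for 96 hours, 37 C in 5% CO2. Growth inhibition scored as decreased luciferase luminescence.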
Of the large screens only hits and unclear results are named; the others gave an inactive call; ! = not confirmed by another sample. Unless noted, the call rests on the fitted dose curve; in most records, active means well fitted curve in the direction sought with a large enough effect; inconclusive means small, poorly fitted or top-dose-only effect, or another doubt; inactive means no such curve, though single readings can be large; an effect the other way counts as inactive or inconclusive.

Brc1ccc(C2=CSC3=NCCN23)cc1	Pf growth 48h inconclusive (no result: NS1 inh)
CCN(CC)c1ccc(/C=N/n2c(C)cc(C)cc2=O)cc1	Pf growth 48h 7.38µM
Nc1ccc2c(c1)C(=O)c1cc(N)c(Cl)cc1-2	HCV inhibitor 25.1µM (no result: NS1 inh, Pf growth 48h, SARS PLP yeast, Pf growth 96h)
COc1ccc(OC)c(/C=N/NC(=O)c2cc3c(OC)cc(OC)cc3[nH]2)c1	NS1 inh inconclusive, Pf growth 48h inconclusive, HCV inhibitor 25µM, Pf growth 96h inconclusive
Cn1c(SC2CCCCC2=O)nnc1-c1ccccc1F (stereo not drawn)	none (no result: NS1 inh)
CC(C)CCSc1nc(N2CCOCC2)c2c(c1C#N)CC(C)(C)OC2	Pf growth 48h 9.3µM, HCV inhibitor inconclusive
CN1CCN(c2ccc(NC(=O)c3ccc(C(F)(F)F)cc3)cn2)CC1	Pf growth 48h inconclusive, HCV inhibitor 11.2µM, Pf growth 96h inconclusive (no result: NS1 inh)
CN(C)N1C(N)=C(C#N)C(c2ccsc2)C2=C1CCCC2=O (stereo not drawn)	Pf growth 48h inconclusive, Pf growth 96h 9.28µM
Cc1c(C(=O)Nc2ccc(OC(F)(F)F)cc2)sc2nc3n(c(=O)c12)CCC3	none
N#Cc1c(-c2ccccc2)ccn(Cc2cccc(Cl)c2)c1=O	Pf growth 48h inconclusive, Pf growth 96h 13µM
Cc1cc(C=O)c(C)n1-c1ccc2c(c1)OCO2	Pf growth 96h 3.7µM
Cc1ccc(-n2ncc(Br)c(Br)c2=O)cc1	HCV inhibitor inconclusive
CCOCCCNC(=O)CCNS(=O)(=O)c1ccc(C)cc1	Pf growth 96h 9.3µM
O=C(N/N=C/c1ccc(C(F)(F)F)cc1)c1ccncc1	Pf growth 96h 1.7µM
S=C1NCCc2ccccc2C1c1ccccc1 (stereo not drawn)	Pf growth 48h 8.3µM, Pf growth 96h inconclusive
CCOC(=O)c1c(-c2ccc(C)o2)csc1NC(=O)CSc1nnnn1-c1ccccc1	NS1 inh inconclusive, Pf growth 48h inconclusive, HCV inhibitor 1.78µM (no result: Pf growth 96h)
CSc1ccccc1OCc1cc(C(=O)NCc2cccc(C)n2)no1	HCV inhibitor inconclusive, Pf growth 96h 4.1µM
Cn1nc(-c2ccc(NCCO)c([N+](=O)[O-])c2)c2ccccc2c1=O	Pf growth 96h 5.22µM
COc1ccccc1NC(=O)Nc1nc(CC(=O)N2CCN(c3ccccc3F)CC2)cs1	Pf growth 48h inconclusive, Pf growth 96h inconclusive (no result: NS1 inh)
Cc1cc(C)n(CCC(=O)N2CCCC(Nc3ccc(F)cc3)C2)n1 (stereo not drawn)	none (no result: NS1 inh, Pf growth 48h, SARS PLP yeast, Pf growth 96h)
COc1ccc2cc(C(c3nnnn3C(C)(C)C)N3CCSCC3)c(=O)[nH]c2c1 (stereo not drawn)	Pf growth 48h 11.7µM
CCCCNC(=O)c1ccc(Cn2c(=S)[nH]c3c([nH]c4ccc(OC)cc43)c2=O)cc1	Pf growth 48h inconclusive, HCV inhibitor inconclusive, Pf growth 96h inconclusive
O=c1c(Br)c(Br)cnn1-c1ccccc1	HCV inhibitor 8.9µM
CCOc1ccc(S(=O)(=O)N2CCCC(C(=O)NCC3CCCO3)C2)cc1 (stereo not drawn)	Pf growth 48h inconclusive
CCOC(=O)[C@@H](N)CS	none (no result: NS1 inh, HCV inhibitor, AMA1 RON2 block, SARS PLP yeast)
N#Cc1cccc(C=C(C(=O)c2ccccc2)c2ccccc2)c1	none (no result: NS1 inh, Pf growth 48h, HCV inhibitor, SARS PLP yeast, Pf growth 96h)
CC(C)CC(=O)Nc1cccc(-c2csc(-c3ccccc3)n2)c1	Pf growth 48h inconclusive, HCV inhibitor inconclusive, Pf growth 96h 6.6µM
Cc1ccc(NC(=O)CCCCCC2NC(=O)NC2C)cc1 (stereo not drawn)	AMA1 RON2 block 0.21µM (no result: Pf growth 96h)
Cc1nnc(SC(C)C(=O)Nc2ccc(N3CCOCC3)cc2)n1Cc1ccccc1 (stereo not drawn)	HCV inhibitor inconclusive (no result: NS1 inh)
COc1ccc(NC(=O)c2cc3ccccc3cc2OC)cc1	Pf growth 48h inconclusive, HCV inhibitor 8.91µM, SARS PLP yeast inconclusive
C[C@H]1CN([C@@H](C)CO)C(=O)c2cc(Br)cnc2O[C@H]1CN(C)C(=O)C1CC1	none (no result: NS1 inh, Pf growth 48h, HCV inhibitor, SARS PLP yeast, Pf growth 96h)
N#CN1C2CCC1CC(O)(c1ccccc1)C2 (stereo not drawn)	none (no result: NS1 inh, Pf growth 48h, HCV inhibitor, SARS PLP yeast, Pf growth 96h)
O=C(NCc1cccnc1)C(=O)Nc1cc2c3c(c1)CC(=O)N3CCC2	Pf growth 96h inconclusive (no result: NS1 inh)
O=C(COc1ccc(Cl)cc1)N(Cc1ccccc1)c1nc(-c2ccccc2)cs1	Pf growth 48h 1.5µM
COC(=O)C1(c2ccccc2)NC(c2ccc(O)cc2)C2C(=O)N(c3ccc4c(c3)OCO4)C(=O)C21 (stereo not drawn)	Pf growth 48h inconclusive, Pf growth 96h inconclusive
COC(=O)Nc1ccc2c(c1)N(C(=O)CCN1CCOCC1)c1ccccc1S2	Pf growth 48h inconclusive, Pf growth 96h inconclusive
Cc1ccc(NS(=O)(=O)Cc2ccccc2)cc1Cl	Pf growth 96h inconclusive
CC(C)(C)c1ccc(C(=O)Nc2ccc(NC(=O)c3ccco3)cc2)cc1	Pf growth 48h inconclusive, HCV inhibitor inconclusive, Pf growth 96h 10.4µM
[Cl][Pd][Cl].[S-]C1=C2N=CN[C-]2[NH+]=C[N-]1.[S-]c1ncnc2[nH]cnc12	none (no result: Pf growth 48h, HCV inhibitor, AMA1 RON2 block, SARS PLP yeast, Pf growth 96h)
O=C(Nc1ccc(F)cc1)C(c1cc2ccccc2o1)N1CCN(CC(=O)N2CCCC2)CC1 (stereo not drawn)	none (no result: NS1 inh, Pf growth 48h, HCV inhibitor, SARS PLP yeast, Pf growth 96h)
CCNC(=S)N(Cc1ccc2c(c1)OCO2)C1CC(=O)N(c2ccc(F)cc2)C1=O (stereo not drawn)	Pf growth 48h 9.3µM, Pf growth 96h inconclusive
CCOC(=O)c1c(-c2ccc(C)o2)csc1NC(=S)NC(=O)c1cccs1	Pf growth 48h inconclusive, HCV inhibitor inconclusive, Pf growth 96h inconclusive
Cc1ccc(NC(=O)c2cc(S(=O)(=O)NCCC3=CCCCC3)ccc2F)cc1F	Pf growth 48h inconclusive, HCV inhibitor 4.5µM, Pf growth 96h inconclusive
Clc1ccc2c(c1)Nc1ccccc1CC2	none (no result: NS1 inh, Pf growth 48h, SARS PLP yeast, Pf growth 96h)
O=C(COC(=O)C1CC1)Nc1ccc(S(=O)(=O)N2CCOCC2)cc1	none (no result: NS1 inh, Pf growth 48h, Pf growth 96h)
CC(Nc1ncnc2ccccc12)c1ccccc1 (stereo not drawn)	HCV inhibitor 4.5µM
S=C1NCCc2ccccc2C1c1ccccc1Cl (stereo not drawn)	Pf growth 48h 13µM, Pf growth 96h inconclusive
COc1ccc(C2=NN(C(=O)CSc3ncccn3)C(c3ccc(OC)cc3)C2)cc1 (stereo not drawn)	Pf growth 48h 10µM, Pf growth 96h inconclusive
CC1COC(=O)C(NNc2ccc(Cl)c(Cl)c2)=N1 (stereo not drawn)	none (no result: NS1 inh)
CCCCCCn1c(Br)nc2c1c(=O)n(C)c(=O)n2C	Pf growth 96h inconclusive
O=C(CN1CCN(c2cccc(C(F)(F)F)c2)CC1)Nc1ccc2c(c1)OCCCO2	none (no result: NS1 inh, Pf growth 48h, HCV inhibitor, SARS PLP yeast, Pf growth 96h)

High-throughput results: PubChem BioAssay, National Center for Advancing Translational Sciences (NCATS)
